Measurements from the supplement of paper PMC12669032.

Tests used:
Assay in all cases: growth AUC relative to DMSO control (median of replicates) (fraction); higher = more growth (less inhibition), active = hit call of the paper
Conditions in all cases: 20 µM; 24 h;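 active = AUC reduced over 20% with Padj below 0.05 in at least 2 of 3 replicates; inactive = otherwise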
Akkermansia muciniphila = tested on: Akkermansia muciniphila
How it was run: (§1)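 OD600 was recorded every hour for 24 h in anaerobic monocultures of gut bacteria kept at 37 °C in mGAM, seeded at OD600 0.05 and given 20 µM compound in 1% DMSO. The area under each growth curve was scaled to the plate median of solvent-only wells, or to row and column medians for the industrial chemical plate. Before this step, the minimum OD was set to 0. Reported values are medians of three biological replicates run on separate days.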

Bacteroides caccae = tested on: Bacteroides caccae
How it was run: as §1

Bacteroides clarus = tested on: Bacteroides clarus
How it was run: as §1

Bacteroides dorei = tested on: Bacteroides dorei
How it was run: as §1

Bacteroides stercoris = tested on: Bacteroides stercoris
How it was run: as §1

[1] = tested on: Bacteroides thetaiotaomicron
How it was run: as §1

Bacteroides uniformis = tested on: Bacteroides uniformis
How it was run: as §1

[2] = tested on: Bifidobacterium longum subsp. longum
How it was run: as §1

Clostridium difficile = tested on: Clostridium difficile
How it was run: as §1

Collinsella aerofaciens = tested on: Collinsella aerofaciens
How it was run: as §1

Coprococcus comes = tested on: Coprococcus comes
How it was run: as §1

Escherichia coli ED1a = tested on: Escherichia coli ED1a
How it was run: as §1

Escherichia coli IAI1 = tested on: Escherichia coli IAI1
How it was run: as §1

Eubacterium rectale = tested on: Eubacterium rectale
How it was run: as §1

[3] = tested on: Fusobacterium nucleatum subsp. animalis
How it was run: as §1

Lactobacillus gasseri = tested on: Lactobacillus gasseri
How it was run: as §1

Lactobacillus paracasei = tested on: Lactobacillus paracasei
How it was run: as §1

Odoribacter splanchnicus = tested on: Odoribacter splanchnicus
How it was run: as §1

[4] = tested on: Parabacteroides distasonis
How it was run: as §1

Parabacteroides merdae = tested on: Parabacteroides merdae
How it was run: as §1

Measured: growth AUC

CCCCCCCCCC[N+](C)(C)Cc1ccccc1.[Cl-]
inactive: Akkermansia muciniphila 0.987 | Bacteroides caccae 0.962 | Bacteroides clarus 0.987 | Bacteroides dorei 0.979 | Bacteroides stercoris 1.21 | [1] 0.996 | Bacteroides uniformis 0.896 | [2] 0.866 | Clostridium difficile 0.921 | Collinsella aerofaciens 0.848 | Coprococcus comes 0.9 | Escherichia coli ED1a 1 | Escherichia coli IAI1 0.969 | Eubacterium rectale 0.91 | [3] 1.02 | Lactobacillus gasseri 0.712 | Lactobacillus paracasei 1.06 | Odoribacter splanchnicus 0.926 | [4] 0.847 | Parabacteroides merdae 0.91

CCc1cc(C(=O)O)cc(CC)c1C1C(=O)N2CCOCCN2C1=O
inactive: Akkermansia muciniphila 1.02 | Bacteroides caccae 1.04 | Bacteroides clarus 1.03 | Bacteroides dorei 1.05 | Bacteroides stercoris 1.07 | [1] 0.999 | Bacteroides uniformis 1.02 | [2] 1.04 | Clostridium difficile 0.976 | Collinsella aerofaciens 1.03 | Coprococcus comes 1 | Escherichia coli ED1a 1.02 | Escherichia coli IAI1 1.02 | Eubacterium rectale 1.01 | [3] 1.11 | Lactobacillus gasseri 1.11 | Lactobacillus paracasei 1.04 | Odoribacter splanchnicus 1.13 | [4] 0.99 | Parabacteroides merdae 1.04

CNC(=O)/C(=N/OC)c1ccccc1COc1cc(C)ccc1C
inactive: Akkermansia muciniphila 0.923 | Bacteroides caccae 1 | Bacteroides clarus 0.94 | Bacteroides dorei 1.01 | Bacteroides stercoris 1.01 | [1] 0.946 | Bacteroides uniformis 0.962 | [2] 0.972 | Clostridium difficile 0.987 | Collinsella aerofaciens 0.968 | Coprococcus comes 0.974 | Escherichia coli ED1a 1.01 | Escherichia coli IAI1 1 | Eubacterium rectale 0.92 | [3] 0.931 | Lactobacillus gasseri 1.01 | Lactobacillus paracasei 1.01 | Odoribacter splanchnicus 0.981 | [4] 0.92 | Parabacteroides merdae 0.926

CCC(C)Nc1nc(N)nc(Cl)n1 (stereo not given)
inactive: Akkermansia muciniphila 1.09 | Bacteroides caccae 0.906 | Bacteroides clarus 0.995 | Bacteroides dorei 1.02 | Bacteroides stercoris 1.16 | [1] 1.01 | Bacteroides uniformis 0.949 | [2] 1.03 | Clostridium difficile 0.974 | Collinsella aerofaciens 1.01 | Coprococcus comes 0.981 | Escherichia coli ED1a 1 | Escherichia coli IAI1 1.01 | Eubacterium rectale 1.05 | [3] 1.03 | Lactobacillus gasseri 0.996 | Lactobacillus paracasei 1.02 | Odoribacter splanchnicus 0.976 | [4] 1.01 | Parabacteroides merdae 1.03

CCCCOC(=O)[C@@H](C)Oc1ccc(Oc2ccc(C(F)(F)F)cn2)cc1
inactive: Akkermansia muciniphila 0.865 | Bacteroides caccae 0.983 | Bacteroides clarus 0.932 | Bacteroides dorei 0.951 | Bacteroides stercoris 0.851 | [1] 0.948 | Bacteroides uniformis 0.918 | [2] 0.969 | Clostridium difficile 0.989 | Collinsella aerofaciens 0.963 | Coprococcus comes 0.961 | Escherichia coli ED1a 0.989 | Escherichia coli IAI1 0.997 | Eubacterium rectale 0.918 | [3] 0.789 | Lactobacillus gasseri 0.915 | Lactobacillus paracasei 0.993 | Odoribacter splanchnicus 0.977 | [4] 0.844 | Parabacteroides merdae 0.96

CCCCN(C)C(=O)Nc1ccc(Cl)c(Cl)c1
inactive: Akkermansia muciniphila 0.739 | Bacteroides caccae 0.886 | Bacteroides clarus 0.952 | Bacteroides dorei 0.97 | Bacteroides stercoris 1.16 | [1] 0.899 | Bacteroides uniformis 0.864 | [2] 0.951 | Clostridium difficile 0.943 | Collinsella aerofaciens 1 | Coprococcus comes 1.04 | Escherichia coli ED1a 1.01 | Escherichia coli IAI1 1 | Eubacterium rectale 1.04 | [3] 1.01 | Lactobacillus gasseri 0.965 | Lactobacillus paracasei 0.98 | Odoribacter splanchnicus 0.901 | [4] 0.816 | Parabacteroides merdae 0.932

CC(C)(SC(=O)N1CCCCC1)c1ccccc1
inactive: Akkermansia muciniphila 0.978 | Bacteroides caccae 0.973 | Bacteroides clarus 0.982 | Bacteroides dorei 1.01 | Bacteroides stercoris 0.945 | [1] 0.927 | Bacteroides uniformis 0.965 | [2] 1.01 | Clostridium difficile 0.99 | Collinsella aerofaciens 1 | Coprococcus comes 0.998 | Escherichia coli ED1a 1.01 | Escherichia coli IAI1 1.01 | Eubacterium rectale 1.02 | [3] 1.07 | Lactobacillus gasseri 1.01 | Lactobacillus paracasei 1.02 | Odoribacter splanchnicus 1 | Parabacteroides merdae 0.965
active: [4] 0.778

CC1(C)C(C(=O)OC(C#N)c2cccc(Oc3ccccc3)c2)C1C(Br)C(Br)(Br)Br (stereo not given)
inactive: Akkermansia muciniphila 0.951 | Bacteroides caccae 0.934 | Bacteroides clarus 1.04 | Bacteroides dorei 0.995 | Bacteroides stercoris 1.2 | [1] 1 | Bacteroides uniformis 0.943 | [2] 1.03 | Clostridium difficile 1.03 | Collinsella aerofaciens 0.939 | Coprococcus comes 0.99 | Escherichia coli ED1a 1.02 | Escherichia coli IAI1 1.01 | Eubacterium rectale 0.996 | [3] 1.05 | Lactobacillus gasseri 1.04 | Lactobacillus paracasei 1.12 | Odoribacter splanchnicus 1.06 | [4] 0.998 | Parabacteroides merdae 1

CC(C)N(C(=O)CS(=O)(=O)[O-])c1ccc(F)cc1.[Na+]
inactive: Akkermansia muciniphila 0.977 | Bacteroides caccae 1.02 | Bacteroides clarus 0.979 | Bacteroides dorei 0.984 | Bacteroides stercoris 0.966 | [1] 0.948 | Bacteroides uniformis 1.04 | [2] 0.944 | Clostridium difficile 1.05 | Collinsella aerofaciens 0.957 | Coprococcus comes 0.982 | Escherichia coli ED1a 0.983 | Escherichia coli IAI1 0.984 | Eubacterium rectale 1.02 | [3] 0.956 | Lactobacillus gasseri 1.01 | Lactobacillus paracasei 0.957 | Odoribacter splanchnicus 1.13 | [4] 1.02 | Parabacteroides merdae 0.995

C/C=C/C=C/CCCCCCCO
inactive: Akkermansia muciniphila 0.879 | Bacteroides caccae 1.03 | Bacteroides clarus 0.982 | Bacteroides dorei 1.02 | Bacteroides stercoris 1.07 | [1] 0.969 | Bacteroides uniformis 1 | [2] 1.01 | Clostridium difficile 0.984 | Collinsella aerofaciens 1.02 | Coprococcus comes 0.995 | Escherichia coli ED1a 1.01 | Escherichia coli IAI1 0.983 | Eubacterium rectale 1.03 | [3] 1.08 | Lactobacillus gasseri 0.96 | Lactobacillus paracasei 0.984 | Odoribacter splanchnicus 1.03 | [4] 0.967 | Parabacteroides merdae 0.982

CCOC(=O)C1=NN(c2ccc(Cl)cc2Cl)C(C)(C(=O)OCC)C1 (stereo not given)
inactive: Akkermansia muciniphila 0.965 | Bacteroides caccae 0.979 | Bacteroides clarus 0.932 | Bacteroides dorei 1.02 | Bacteroides stercoris 0.933 | [1] 0.92 | Bacteroides uniformis 0.95 | [2] 0.931 | Clostridium difficile 1.03 | Collinsella aerofaciens 1.01 | Coprococcus comes 0.97 | Escherichia coli ED1a 0.993 | Escherichia coli IAI1 0.989 | Eubacterium rectale 0.903 | [3] 0.985 | Lactobacillus gasseri 1.06 | Lactobacillus paracasei 0.883 | Odoribacter splanchnicus 1.04 | [4] 0.918 | Parabacteroides merdae 0.928

CCCCCCCCc1c(CC)nc2ncnn2c1N
inactive: Akkermansia muciniphila 1.05 | Bacteroides caccae 1.03 | Bacteroides clarus 0.991 | Bacteroides dorei 0.989 | Bacteroides stercoris 0.953 | [1] 0.97 | Bacteroides uniformis 0.973 | [2] 0.995 | Clostridium difficile 0.972 | Collinsella aerofaciens 0.926 | Coprococcus comes 1.01 | Escherichia coli ED1a 0.986 | Escherichia coli IAI1 0.978 | Eubacterium rectale 0.988 | [3] 1.04 | Lactobacillus gasseri 0.904 | Lactobacillus paracasei 0.931 | Odoribacter splanchnicus 0.989 | [4] 0.946 | Parabacteroides merdae 0.964

CSc1nc(NC2CC2)nc(NC(C)(C)C)n1
inactive: Akkermansia muciniphila 0.845 | Bacteroides caccae 1.03 | Bacteroides clarus 0.988 | Bacteroides dorei 1.03 | Bacteroides stercoris 0.871 | [1] 0.895 | Bacteroides uniformis 1 | [2] 1.04 | Clostridium difficile 1.04 | Collinsella aerofaciens 1.06 | Coprococcus comes 0.981 | Escherichia coli ED1a 1.03 | Escherichia coli IAI1 1.03 | Eubacterium rectale 0.974 | [3] 1.06 | Lactobacillus gasseri 1.05 | Lactobacillus paracasei 0.987 | Odoribacter splanchnicus 1.11 | [4] 1.02 | Parabacteroides merdae 0.991

COC(=O)CC(NC(=O)[C@@H](NC(=O)OC(C)C)C(C)C)c1ccc(Cl)cc1 (stereo not given in full)
inactive: Akkermansia muciniphila 1.08 | Bacteroides caccae 0.934 | Bacteroides clarus 0.991 | Bacteroides dorei 1.02 | Bacteroides stercoris 1.34 | [1] 0.981 | Bacteroides uniformis 0.934 | [2] 1.01 | Clostridium difficile 1.01 | Collinsella aerofaciens 0.963 | Coprococcus comes 0.954 | Escherichia coli ED1a 1.02 | Escherichia coli IAI1 0.986 | Eubacterium rectale 0.993 | [3] 1.11 | Lactobacillus gasseri 1.01 | Lactobacillus paracasei 0.992 | Odoribacter splanchnicus 0.87 | [4] 0.954 | Parabacteroides merdae 1.01

CSC(=O)c1cccc2nnsc12
inactive: Akkermansia muciniphila 0.851 | Bacteroides caccae 1.04 | Bacteroides clarus 0.997 | Bacteroides dorei 0.978 | Bacteroides stercoris 1.07 | [1] 0.961 | Bacteroides uniformis 1 | [2] 1.04 | Clostridium difficile 1 | Collinsella aerofaciens 1.01 | Coprococcus comes 1.01 | Escherichia coli ED1a 0.994 | Escherichia coli IAI1 0.981 | Eubacterium rectale 1.03 | [3] 1.12 | Lactobacillus gasseri 0.934 | Lactobacillus paracasei 0.953 | Odoribacter splanchnicus 1.01 | [4] 0.921 | Parabacteroides merdae 1.01

Br[C@@H]1CC[C@@H](Br)[C@@H](Br)CC[C@H](Br)[C@H](Br)CC[C@H]1Br
inactive: Akkermansia muciniphila 1.04 | Bacteroides caccae 0.941 | Bacteroides clarus 1 | Bacteroides dorei 0.985 | Bacteroides stercoris 1 | [1] 0.978 | Bacteroides uniformis 0.977 | [2] 0.979 | Clostridium difficile 1 | Collinsella aerofaciens 0.815 | Coprococcus comes 0.975 | Escherichia coli ED1a 0.944 | Escherichia coli IAI1 0.968 | Eubacterium rectale 1.08 | [3] 1.03 | Lactobacillus gasseri 0.91 | Lactobacillus paracasei 0.872 | Odoribacter splanchnicus 0.992 | [4] 0.825 | Parabacteroides merdae 1
